Screening data (PubChem)
Shown are actives, neighbours in structure and some others; about 19% of the full set was active somewhere.
HT1080NT lethal: kills 2HG-producing HT-1080-NT fibrosarcoma cells; Potency, µM (series often up to 46.1 µM), for the others: at the top dose activity, negative = less viability, most hits filed as cytotoxic; AID 686970; HT-1080-NT fibrosarcoma viability, CellTiter-Glo ATP luminescence, 48 h; actives 1.6% (n = 360,000);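 further: NT is the 2HG producing partner of a matched IDH1 knockdown line; potency means the concentration at half of the fitted maximal effect; 0% = DMSO-treated cells and -100% = media-only wells without cells; nearly all actives have a fitted effect of over 55% in size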
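Viability of the 2HG-overproducing fibrosarcoma line after 48 hours of compound exposure at 37 degrees C was determined by luminescence with CellTiter-Glo, and concentration-effect curves were then fitted and categorized.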
HT1080 IDH1KD tx: kills HT-1080 cells with IDH1 knockdown. HT-1080 IDH1 knockdown viability, ATP luminescence, 48 h. Potency, µM (doses to about 46.1 µM), inactives show at the top dose activity, negative = toxicity, hits mostly cytotoxic. actives 2% (n = 360,000);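 further: potency means the concentration at half of the fitted maximal effect; 0% = DMSO wells and -100% = cell-free medium wells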
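CellTiter-Glo luminescence after 48 h compound exposure at 37 degrees C of IDH1-knockdown HT-1080 cells in 5% FBS RPMI. %Activity scaled between DMSO wells and cell-free media wells, with curves fitted and assigned curve classes.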
DT40 TDP1 no CPT: qHTS for Inhibitors of human tyrosyl-DNA phosphodiesterase 1 (TDP1): qHTS in cells in absence of CPT; AID 686978, 2013; actives 15% (n = 420,000); DT40 Tdp1-/- hTDP1 cells, no CPT, ATP luminescence, 48 h; Potency, µM (titrated, usually from 46.2 µM), for the others: at the top dose activity change, negative = growth inhibition, actives largely listed as inhibitors; further: potency means the concentration at half of the fitted maximal effect; nearly all actives have a fitted effect of over 55% in size
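Growth of hTDP1-complemented DT40 Tdp1-knockout cells is measured by ATP luminescence after at least 48 hr compound exposure at 37 °C, with DMSO substituting for the 20 nM CPT used in the parallel screen.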
IL-1B inflam inh: inflammasome signaling inhibition, IL-1 beta readout; THP-1 LPS/ATP IL-1B secretion, AlphaLISA, 16 h; hits give low values; activity change, % at 57.5 µM; actives 4.7% (n = 360,000); in the data active means activity change below about -50%; inconclusive means mostly about -30% to -49%
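Secreted IL-1B measured by AlphaLISA bead assay after 16 h compound exposure of THP-1 cells; compounds (final up to 57.5 uM) added 1 h before LPS (250 ng/mL) and ATP (1.25 mM) stimulation; lower signal means less secretion.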
TDP1 cell CPT: growth inhibition of DT40 Tdp1-/-;hTDP1 cells with camptothecin (screen for TDP1 inhibitors); Potency, µM (highest dose often 46.2 µM), for the others: at the highest dose activity change, negative = growth inhibition, most hits filed as inhibitors; actives 12% (n = 420,000); chicken DT40 Tdp1-/-;hTDP1 cells + 20 nM CPT, ATP luminescence, 48 h; further: potency means the concentration at half of the fitted maximal effect; nearly all actives have a fitted effect of over 55% in size
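Chicken DT40 Tdp1-/- cells stably complemented with human TDP1 were seeded at 400 cells/well in medium containing 20 nM camptothecin, exposed to pin-transferred compounds, and grown at 37 °C for at least 48 hr. Viability was read as ATP luminescence.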
Numbers without * were called inactive; ? = inconclusive; / = no result given; [ ] = another dose, or the depositor's remark. Unless noted, the call rests on the fitted dose curve; in most records, active means well fitted curve in the direction sought with a large enough effect; inconclusive means small, poorly fitted or top-dose-only effect, or another doubt; inactive means no such curve, though single readings can be large; an effect the other way counts as inactive or inconclusive. Unless noted, on the % scale 0 is the no-effect control and ±100 the full control effect.

SMILES	HT1080NT lethal	HT1080 IDH1KD tx	DT40 TDP1 no CPT	IL-1B inflam inh	TDP1 cell CPT
C/C(=N\NC(=O)c1nnn(-c2nonc2N)c1CN(C)c1ccccc1)c1ccccc1O	?	?	6.51µM*	92.9	8.2µM*
O=C(Cc1ccc(Cl)cc1)Oc1cccc2cccnc12	2.9%	-0.6%	0.82µM*	-99.8*	0.291µM*
Cc1cc(NC(=O)c2ccc3sc([C@@H]4O[C@H](CO)[C@H](O)[C@H](O)[C@H]4O)nc3c2)no1	14.2%	-2.2%	-1.5%	-14.6	-0.8%
COc1ccccc1S(=O)(=O)N(C)C[C@H]1Oc2ncc(Br)cc2C(=O)N([C@H](C)CO)C[C@H]1C	12.8%	8.9%	?	13.1	-21.7%
Cn1c(N)c(C(=O)COC(=O)CC(NC(=O)c2ccccc2Cl)c2ccccc2)c(=O)n(C)c1=O (configuration not stated)	-11.5%	5.9%	?	28.8	?
CCOC(=O)Cc1csc(SCC(=O)Nc2cccc(Cl)c2)n1	11.9%	3.4%[9.24 µM]	14.6µM*	-6.6	?
O=C(CN1CCC(n2nnc3cc(F)ccc32)CC1)Nc1ccccc1N1CCOCC1	0.3%	-22.0%	18.4µM*	-19.0	16.4µM*
Cc1nonc1CN(C)C(=O)CC1C(=O)NCCN1Cc1cccc(C(F)(F)F)c1 (configuration not stated)	0.6%	-0.9%	-12.4%	-2.6	-11.6%
Cc1ccc(-c2c(C#N)c(N)nc3c2CCCCC3)o1	1.9%	1.8%	-14.9%	15.6	?
COc1ccc(OC)c(NC(=O)Nc2nc(C(C)N)cs2)c1 (configuration not stated)	-28.5%	-21.5%	?	-68.9*	-29.0%
CCOc1ccccc1NC(=O)CSc1nncc2ccccc12	-2.2%	-0.5%	-24.5%	-83.7*	2.3%
O=c1c(S(=O)(=O)c2ccc(Cl)cc2)cn(Cc2cccc(F)c2)c2ccc(F)cc12	-4.0%	1.2%	?	0.0	?
CN1CC(c2ccc(Cl)c(Cl)c2)[C@@]2(COc3ccccc3C2=O)[C@@]12C(=O)Nc1ccccc12 (some centres not stated)	-10.0%	6.5%	?	-12.3	18.4µM*
CCCCN1C(=O)c2[nH]nc(-c3ccccc3O)c2C1c1ccc(C(C)(C)C)cc1 (configuration not stated)	/	/	13µM*	/	20.6µM*
O=c1c2cc(NC(=S)N3CCCCCC3)ccc2nc2n1CCCCC2	-2.0%	-10.5%	?	13.9	-20.8%
CCN(CC)CCCNC(=O)CCC(=O)Nc1ccc2nc(N3CCC(C)CC3)cc(C)c2c1	-9.4%	-8.8%	?	-14.4	?
C=CCN1C(=O)C(=O)N(Cc2nc3ccccc3s2)C1=O	6.1%	1.4%	-3.9%	20.9	-1.5%
COc1ccc(C2(CNC(=O)Cc3ccc(OC)c(OC)c3)CCOCC2)cc1	6.0%	14.2%	-12.6%	14.6	-13.7%
COc1cccc(CN(C)C(=O)c2cccc(OCc3ccccc3)c2)c1	-18.9%	-14.0%	-17.9%	-15.0	-12.8%
COc1ccc(NC(=O)C2CCN(c3ccc(Sc4ccc(C)cc4)nn3)CC2)cc1	/	/	-20.2%	/	-25.7%
Cc1cccc(NC(=O)c2cc(CN3CCOCC3)on2)c1C	/	/	-6.7%	/	-7.6%
Cc1ccc(/C=C2\CCOC2=O)cc1	25.2%	16.8%	-13.2%	?	-5.1%
CCOC(=O)C1CCN(c2nc(N)c3c(N)nc(SCC(=O)O)cc3c2C#N)CC1	-1.8%	-0.2%	?	21.4	?
O=C(CNc1cc(S(=O)(=O)N2CCOCC2)ccc1N1CCCC1)Nc1ccc(Cl)cc1F	1.0%	6.7%	13µM*	?	?
COc1cc(OC)cc(-c2cc(N)n(S(=O)(=O)Cc3ccccc3)n2)c1	3.8%	-5.9%	18.4µM*	-14.6	?
SMILES	HT1080NT lethal	HT1080 IDH1KD tx	DT40 TDP1 no CPT	IL-1B inflam inh	TDP1 cell CPT
CCNC(=O)C1(C)CCCN(C(=O)c2ccc(C(F)(F)F)nc2C)C1 (configuration not stated)	24.0%	22.1%	0.8%	-4.6	-0.8%
CCOC(=O)c1cccc(NC(=O)/C=C/c2ccc3c(c2)OCO3)c1	?	?	18.4µM*	-89.5*	?
CC(C)OCCCN1C(=O)c2[nH]nc(-c3ccccc3O)c2C1c1ccccc1F (configuration not stated)	/	/	13µM*	/	13µM*
CN(C)CCCNc1nc2cc(-c3ccn[nH]3)sc2c(=O)n1C	25.5%	3.9%	-19.8%	23.9	-1.3%
COc1ccccc1-n1cc(-c2ccc(Br)cc2)[nH]c1=S	-0.9%	-28.5%	13µM*	4.1	16.4µM*
Cn1cnnc1SCc1ccc(C(=O)N/N=C/c2cccs2)cc1	0.7%	0.4%	2.0%	-10.0	-2.1%
O=C(COC(=O)c1ccc(=O)n(Cc2ccccc2)n1)Nc1ccc2c(c1)OCCO2	15.2%	18.4%	-2.7%	8.8	-5.7%
CCc1ccc(CN(Cc2cn[nH]c2-c2ccc(OC)cc2)C(=O)Nc2ccc(C)c(F)c2)cc1	/	/	18.4µM*	/	20.6µM*
CCCCc1nc2sc3c(c2c(=O)[nH]1)CC(C)(C)OC3	-0.2%	2.8%	-10.4%	-10.7	-15.7%
CCCOC(=O)c1ccc(NC(=O)c2cc(=O)[nH]c3ccccc23)cc1	-6.2%	-14.1%	1.3%	3.5	-20.2%
COc1ccccc1CNC(=O)C1CC(c2ccccc2F)=NO1 (configuration not stated)	-2.9%	1.5%	4.9%	5.4	-17.7%
CCOc1ccc(S(=O)(=O)N2CCN(Cc3nc4ccc(C)cc4o3)CC2)cc1	/	/	?	/	18.4µM*
CCCNC(=O)c1cn(CC)c2cc(N3CCN(C)CC3)c(F)cc2c1=O	7.4%	8.6%	-1.7%	3.3	-1.9%
COc1ccccc1CNC(=O)Nc1nc(C(N)C(C)C)cs1 (configuration not stated)	?	?	?	-50.9*	?
O=C(CSc1c2c(nc3cc(Cl)ccc13)CCCC2)N1CCN(c2ccccc2F)CC1	/	/	6.51µM*	/	10.3µM*
CCCCn1c(N)c(N(CCOC)C(=O)CSCc2cccc(C)c2)c(=O)[nH]c1=O	7.9%	8.2%	-5.3%	-5.7	-24.4%
Cc1cc(=O)n2[nH]c(-c3ccccc3)cc2n1	-1.3%	0.2%	-11.7%	84.8	-24.9%
Cc1cc(/C=N/n2c(COc3ccccc3)nc3ccccc3c2=O)c(O)c([N+](=O)[O-])c1	?	?	20.6µM*	40.2	16.4µM*
